Molecules are shown by their SMILES. Out of some 2,400 compounds screened, about 2,200 (92%) were called active.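 The calls were made as follows: active = mean inhibition over triplicate runs exceeds the cutoff derived for the earlier primary screen (cut at about 25% in these data); inactive = the rest.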 The set was probably picked from earlier hits. This is one part of the list.

In general, inhibition refers to how much of the control response was suppressed.

For the assay, the target named is Platelet-activating factor acetylhydrolase IB subunit alpha2 (Homo sapiens) (UniProt P68402). Description: PAFAH1B2 inhibitors, confirmation, biochemical, fluorescence polarization, FP-rhodamine probe, triplicate (AID 493034).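 Also: 0% = enzyme with DMSO and 100% = wells lacking PAFAH1B2 protein; inhibitors lower polarization by leaving the probe unbound.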 The settings on record: recombinant PAFAH1B2, FP-rhodamine probe fluorescence polarization; at 3.39 µM; active compounds read high. (Fluorescence polarisation rises when a labelled molecule tumbles more slowly, as on binding a larger partner.)
Platelet-activating factor acetylhydrolase IB subunit alpha2 (Homo sapiens), sequence (P68402 whole entry, looked up): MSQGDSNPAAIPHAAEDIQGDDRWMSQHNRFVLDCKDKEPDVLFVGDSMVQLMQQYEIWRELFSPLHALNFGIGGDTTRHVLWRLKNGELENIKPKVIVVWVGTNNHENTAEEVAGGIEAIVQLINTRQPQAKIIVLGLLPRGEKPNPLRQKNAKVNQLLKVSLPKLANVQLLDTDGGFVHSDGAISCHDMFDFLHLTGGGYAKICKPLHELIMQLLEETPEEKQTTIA
With `CC(C)(C)Cc1nnc(NS(=O)(=O)c2ccc(F)cc2)s1`, the inhibition is 20.3% (inactive). Regarding `NC(=NCCc1ccc(Cl)cc1)NS(=O)(=O)c1ccccc1`, the inhibition is 49.9% (active). With `O=C(N/N=C/c1cc([N+](=O)[O-])ccc1O)NC12CC3CC(CC(C3)C1)C2`, the inhibition is 79.6% (active). Regarding `CCN(CC)CCN(C(=O)c1ccc(S(=O)(=O)N(CC)c2ccccc2)cc1)c1nc2c(OC)ccc(OC)c2s1`, the inhibition is 16.4% (inactive). For `Cc1ccc(S(=O)(=O)Nc2ccc(S(=O)(=O)NCC3CCCO3)cc2)cc1` (stereo unspecified), the inhibition was 23.3% (inactive). The value for `O=C(O)c1[nH]c2ccccc2c1C(c1ccccc1)c1c(C(=O)O)[nH]c2ccccc12` was 75.9% (active).

With `CCc1ccc2nc3sc(C(=O)Nc4nnc(CC)s4)c(N)c3cc2c1`, the inhibition was 19.1% (inactive). On to `O=C(CN1CCN(S(=O)(=O)c2ccc(Br)s2)CC1)NC1CCCCC1`, for which the inhibition was 22.8% (inactive). With `O=C(COC(=O)C12CC3CC(CC(Br)(C3)C1)C2)Nc1cccnc1Cl` the figure was 36.7% (active).

Take `Cc1ccc(CN=C2NC(=O)C(CC(=O)NCCc3ccccc3)S2)cc1` (stereo unspecified): the inhibition is 51.6% (active). Regarding `O=C(c1cc([N+](=O)[O-])ccc1N1CCN(S(=O)(=O)c2ccc(Cl)c(Cl)c2)CC1)N1CCOCC1`, the inhibition was 27.3% (active). With `CCc1ccc(C2CC(c3ccc(Cl)cc3)n3nc(N)nc3N2)cc1` (stereo unspecified) the figure was 30.1% (active); with `O=C(COc1ccc(Cl)cc1)NNC(=O)C(=O)N1CCCCC1`, 19.2% (inactive); with `O=C(Cc1ccc(Br)cc1)c1ccc(O)cc1O`, 70.8% (active).

`Cc1nn(-c2ccccc2)c(Cl)c1CN(C(=O)CCl)c1ccc(Cl)cc1`: the inhibition is 21.7% (inactive). With `CCc1cccc(Nc2cnn(C34C[C@@H]5C[C@@H](CC(CC(=O)O)(C5)C3)C4)c(=O)c2Cl)c1` the figure was 20.4% (inactive); with `CN(Cc1ccccc1)C(=O)COC(=O)C12CC3CC(CC(Br)(C3)C1)C2`, 28.4% (active); with `Cc1ccc(S(=O)(=O)N2[C@@H](c3ccc(Br)cc3)C(C(=O)O)=CC[C@H]2c2ccc3c(c2)OCO3)cc1`, 59.1% (active). `CC1CC(C)CN(C(=O)Cc2c(C(=O)O)[nH]c3ccc(Cl)cc23)C1` (stereo unspecified): the inhibition is 73.8% (active). The value for `NC1=NC(=O)/C(=C/c2cn(CCC(=O)O)nc2-c2ccc(Cl)cc2)S1` was 24.1% (active).

Regarding `CCNC(=S)NNC(=O)c1cc(-c2cccc(C)c2)nc2ccccc12`, the inhibition was 14.3% (inactive).

Values taken from PubChem BioAssay AID493034 (The Scripps Research Institute Molecular Screening Center, 2011).
